Results filed as inconclusive are left out. Activity calls are given as the source filed them. Calls follow the shape of the dose curve; as a rule, active = well fitted inhibition curve with a large enough effect; inconclusive = small, poorly fitted or top-dose-only effect; inactive = flat fitted curve, though single readings scatter.
Experiments:
Assay in all cases: qHTS profiling for inhibitors of Plasmodium falciparum proliferation (AID 504749); also: nearly all actives have a fitted effect of over 60% in size
Details in all cases: P. falciparum in erythrocytes, SYBR Green DNA, 72 h; series mostly up to 28.7 µM
FAB9 = test system: FAB9
Summary of the method: (§1)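 P. falciparum-infected erythrocytes (0.3% parasitemia, 2.5% hematocrit final) were exposed to compounds for 72 h at 37 C in 5% CO2, then lysed with SYBR Green buffer overnight at room temperature; parasite DNA fluorescence was normalized to artemisinin and DMSO controls.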

HB3 = test system: HB3
Summary of the method: as §1

ICS = test system: ICS
Summary of the method: as §1

JCK = test system: JCK
Summary of the method: as §1

GB4 = test system: GB4
Summary of the method: as §1

N140 = test system: N140
Summary of the method: as §1

P94_40 = test system: P94_40
Summary of the method: as §1

PAD = test system: PAD
Summary of the method: as §1

PC15 = test system: PC15
Summary of the method: as §1

P93_24 = test system: P93_24
Summary of the method: as §1

Measured: Potency
Potency is read from the fitted curve at half-maximal effect.

NCc1ccccc1Sc1ccccc1CO
inactive: FAB9 | HB3 | JCK
active: ICS 8.91 µM

C=CCN1CCc2nc(N)sc2CC1
not listed: ICS | P93_24
inactive: all other assays above

CCC(CC)(CC(=O)Nc1cccc(/C=C/c2nc(C3CCC3)cs2)c1)C(=O)O
not listed: ICS
inactive: all other assays above

NC(=O)C1(N2CCCCC2)CCN(CCCC(=O)c2ccc(F)cc2)CC1
not listed: GB4 | P93_24
inactive: all other assays above

CN(Cc1ccc(C(C)(C)C)cc1)Cc1cccc2ccccc12
inactive: FAB9 | GB4 | JCK | N140 | PAD | PC15

Cc1cc2c(OCC(CNC(C)(C)C)OC(=O)c3ccccc3)cccc2[nH]1 (centres undefined)
active: GB4 10.7 µM | ICS 8.91 µM
inactive: FAB9 | JCK | PAD | PC15

Oc1c(Cl)cc(Cl)c(Cl)c1Cc1c(O)c(Cl)cc(Cl)c1Cl
active: GB4 15.1 µM | ICS 7.08 µM | P93_24 8.91 µM
inactive: FAB9

Cc1cc(CC(=O)O)c(C)n1-c1ccc(Cl)cc1
inactive: FAB9 | HB3 | JCK | PC15
active: ICS 8.91 µM

CN(CCCN1c2ccccc2CCc2ccccc21)CC(=O)c1ccc(Cl)cc1
active: HB3 12.6 µM | ICS 2 µM | N140 7.94 µM | P93_24 11.2 µM | P94_40 8.91 µM | PAD 12.6 µM | PC15 10 µM
inactive: FAB9

COc1cc(N)c(Cl)cc1C(=O)NC1CCN(Cc2ccccc2)CC1
not listed: GB4
inactive: all other assays above

CCOc1ccccc1OCCN[C@H](C)Cc1ccc(OC)c(S(N)(=O)=O)c1
not listed: GB4
inactive: all other assays above

COc1ccc(C(=O)c2ccccc2O)c(O)c1
active: ICS 2.51 µM
inactive: FAB9 | HB3 | P93_24 | PC15

C#C[C@]1(O)CC[C@H]2[C@@H]3CCc4cc(OC)ccc4[C@H]3CC[C@@]21C
not listed: ICS
inactive: all other assays above

O=S(c1cc(Cl)cc(Cl)c1O)c1cc(Cl)cc(Cl)c1O
active: FAB9 22.4 nM | HB3 0.0032 µM
inactive: ICS | PC15

Cc1ncc(CO)c(C=O)c1O
not listed: GB4
inactive: all other assays above

CCN(CC)CCNC(=O)COc1ccc(OC)cc1
not listed: GB4
inactive: all other assays above

COc1ccc(C(=O)c2ccccc2)c(O)c1
active: HB3 10 µM | ICS 2.82 µM
inactive: FAB9 | JCK | P94_40

CC(=O)N[C@@H](CCC(=O)O)C(=O)O
not listed: GB4 | P94_40
inactive: all other assays above

C/C=C/c1ccc(O)c(OC)c1
not listed: ICS | P93_24
inactive: all other assays above

CO[C@]12C[C@@H](COC(=O)c3cncc(Br)c3)CN(C)[C@@H]1Cc1cn(C)c3cccc2c13
inactive: FAB9 | HB3 | JCK

CN1CCN(C2=Nc3ccccc3Sc3ccc(Cl)cc32)CC1
active: ICS 11.2 µM
inactive: FAB9 | HB3 | JCK | PC15

O=[N+]([O-])c1cccc(S(=O)(=O)NCCNS(=O)(=O)c2cccc([N+](=O)[O-])c2)c1
inactive: FAB9 | HB3 | JCK | N140 | P93_24 | P94_40

O=C(CCN1CCN2CCCC2C1)N1c2ccccc2Sc2ccc(Cl)cc21 (centres undefined)
inactive: FAB9 | HB3 | JCK
active: ICS 5.01 µM

Cl/C(=C\n1cncn1)c1ccc(Cl)cc1Cl
not listed: ICS
inactive: all other assays above

Cc1cccc(C)c1NC(=O)CN1CCCCCC1
not listed: GB4
inactive: all other assays above

COc1cc([C@H]2Oc3cc([C@H]4Oc5cc(O)cc(O)c5C(=O)[C@@H]4O)ccc3O[C@@H]2CO)ccc1O
active: ICS 8.91 µM
inactive: FAB9 | HB3 | JCK

O=C(NC1CCN(CCc2c[nH]c3ccccc23)CC1)c1ccccc1
active: ICS 8.91 µM
inactive: FAB9 | HB3 | JCK | N140 | PAD

CN1CCN(c2c(F)cc3c(=O)c(C(=O)O)cn4c3c2SCC4)CC1
inactive: FAB9 | GB4 | HB3 | JCK | PC15

O=C1C(O)=C(O)C(=O)C(O)=C1O
not listed: ICS
inactive: all other assays above

C#C[C@]1(O)CC[C@H]2[C@@H]3CCC4=CC(=O)CC[C@@H]4[C@H]3CC[C@@]21CC
not listed: HB3 | ICS
inactive: all other assays above

OC(C#CCN1CCCC1)(c1ccccc1)c1ccccc1
inactive: FAB9 | HB3 | JCK | PC15
active: GB4 6.75 µM | N140 11.2 µM

CC(=O)OCC(=O)[C@H]1CC[C@H]2[C@@H]3CCC4=CC(=O)CC[C@]4(C)[C@H]3CC[C@]12C
not listed: ICS
inactive: all other assays above

CCC(C(=O)OCCOCCN(CC)CC)c1ccccc1 (centres undefined)
not listed: GB4 | P94_40
inactive: all other assays above

CN1CCC[C@@H]1CCO[C@](C)(c1ccccc1)c1ccc(Cl)cc1
active: ICS 10 µM
inactive: FAB9 | HB3 | JCK | P94_40 | PAD

O=C(Nc1ccc([N+](=O)[O-])cc1)Nc1ccc([N+](=O)[O-])cc1
active: ICS 2 µM
not listed: HB3
inactive: all other assays above

— PubChem BioAssay (NCATS)
